Calls of active or inactive are those of the source.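 Rule for the calls, unless noted: active = inhibition at or above 50% at 10 µM; inactive = inhibition below 50%.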
Assays:
[1] = inhibitors of TNFa-induced NFkB p65 translocation, primary screen, imaging, HUVEC, MLSMR starter and 10KST1 sets (AID 438;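 active = inhibition above 20% together with a positive visual image hit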;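 note: compound added about 3h40 before a 20 min TNFalpha stimulation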;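 for inhibition: signal is the nuclear over cytoplasmic p65 intensity ratio per well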); details: HUVEC TNFa-induced p65 nuclear translocation; cell count: measured here: nuclei count (cytotoxicity indicator), at 2.08 µM; inhibition: at 2 µM, stronger effect = higher value, 0% TNFa-plus-vehicle, 100% no-TNFa wells
[2] = inhibitors of mutant huntingtin aggregation, primary screen, imaging, exon1htt(103Q)mCFP cells, high-content imaging (AID 483;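 active = visual image review flags a hit and inhibition of aggregation exceeds 20%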;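 note: compound exposure lasted 3 days before fixation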;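 for nuclei count: percent of the per-plate median nuclei count of sample wells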); details: exon1htt(103Q)mCFP cell line, aggregate imaging, at 2 µM; inhibition of aggregation: stronger effect = higher value; nuclei count: measured here: cell count, toxicity
[3] = inhibitors of E-selectin induction by TNFa, primary screen, imaging, HUVEC, immunofluorescence, MLSMR starter and 10KST1 sets (AID 487;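 active = visually confirmed hit in the image check and inhibition above 20%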;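 for inhibition: signal is fraction of cell area covered by stained E-selectin grains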;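 for nuclei count: 100% = median nuclei count of all wells on the same plate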); details: HUVEC TNFalpha-induced E-selectin immunofluorescence imaging, at 2 µM; inhibition: stronger effect = higher value; nuclei count: measured here: cell number, toxicity
[4] = target: Voltage-gated potassium channel subunit beta-2 (Rattus norvegicus) (UniProt P62483); test: KvBeta enzyme negative modulators, primary screen, biochemical, NADPH fluorescence (AID 622;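 active = fluorescence slope higher than the sample average by over 3 SD, cut at about -0.22 in these data, passing the limit was not always enough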;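 note: slope of raw intensity against log time taken from 70 to 1610 s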); details: recombinant KvBeta, 4-cyanobenzaldehyde reduction, at 10 µM, stronger effect = higher value
[5] = target: Voltage-gated potassium channel subunit beta-2 (Rattus norvegicus) (UniProt P62483); test: KvBeta positive modulators, primary screen, biochemical, NADPH fluorescence (AID 623;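 active = NADPH fluorescence slope more negative than the mean of all samples by about 3 SD, 99.7% confidence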;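 note: fluorescence intensity change per second fitted from 20 to 320 s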); details: Recombinant KvBeta, NADPH fluorescence decrease slope, 10 min; at 10 µM; stronger effect = lower value
[6] = target: Alpha-2C adrenergic receptor (Homo sapiens) (UniProt P18825); test: modulators of alpha2C/GIRK thallium flux, primary screen, cell-based, HEK293 alpha2C/GIRK1/2 (AID 624;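 active = fluorescence slope after compound addition differing from the mean of all screened samples at 99.7% confidence, in either direction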;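 note: slope of fluorescence ratio to pre-addition baseline per second over 15 to 24 s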); details: thallium flux BTC fluorescence, at 10 µM, actives lie on both sides
[7] = inhibitors of Sendai virus-induced IRF3 signaling, primary screen, TLR/RLR signaling modifier project, cell-based, Sendai virus stimulus, luciferase, 10K MLSCN set (AID 602276); details: HEK293 RL24 IRF3 luciferase reporter, at 10 µM, stronger effect = higher value;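 note: firefly luciferase from ISG56 promoter only with Renilla not read in this screen; 0% = Sendai virus plus DMSO and 100% = medium plus DMSO without virus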
[8] = inhibitors of poly I:C-induced TLR3 signaling, primary screen, cell-based, poly I:C stimulus, luciferase, 10K MLSCN set (AID 602277;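 active = inhibition of the reporter signal at or above 50%; inactive = inhibition below 50%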); details: HEK293-TLR3 RL24 IRF3 luciferase reporter, at 10 µM, stronger effect = higher value

Sequence of Voltage-gated potassium channel subunit beta-2 (Rattus norvegicus) (P62483 whole entry, looked up): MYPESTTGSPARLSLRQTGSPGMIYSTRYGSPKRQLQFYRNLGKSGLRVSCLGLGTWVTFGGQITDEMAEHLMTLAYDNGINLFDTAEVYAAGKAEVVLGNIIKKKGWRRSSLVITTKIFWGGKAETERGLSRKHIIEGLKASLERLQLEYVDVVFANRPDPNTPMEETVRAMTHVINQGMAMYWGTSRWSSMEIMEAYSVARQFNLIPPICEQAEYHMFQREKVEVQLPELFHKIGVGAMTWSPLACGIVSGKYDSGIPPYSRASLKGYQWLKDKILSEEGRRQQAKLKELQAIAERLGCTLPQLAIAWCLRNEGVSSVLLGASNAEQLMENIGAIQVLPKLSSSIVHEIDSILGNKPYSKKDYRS
Sequence of Alpha-2C adrenergic receptor (Homo sapiens) (P18825 whole entry, looked up): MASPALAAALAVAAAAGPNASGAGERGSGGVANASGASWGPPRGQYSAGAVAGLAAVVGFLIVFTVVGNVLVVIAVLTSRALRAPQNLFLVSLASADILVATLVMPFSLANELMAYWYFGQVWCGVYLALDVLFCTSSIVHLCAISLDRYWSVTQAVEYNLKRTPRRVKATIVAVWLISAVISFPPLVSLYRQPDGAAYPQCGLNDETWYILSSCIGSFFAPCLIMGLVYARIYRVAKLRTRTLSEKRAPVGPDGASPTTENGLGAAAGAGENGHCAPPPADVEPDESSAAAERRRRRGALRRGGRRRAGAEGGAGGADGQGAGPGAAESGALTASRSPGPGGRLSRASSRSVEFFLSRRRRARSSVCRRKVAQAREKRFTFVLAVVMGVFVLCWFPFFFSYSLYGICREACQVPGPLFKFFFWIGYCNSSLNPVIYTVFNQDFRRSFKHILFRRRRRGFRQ

Structure (SMILES)	cell count [1]	inhibition [1]	inhibition of aggregation [2]	nuclei count [2]	nuclei count [3]	fluorescence slope [4]	NADPH fluorescence slope [5]	slope [6]	inhibition [7]	inhibition [8]	inhibition [3]
Cn1c(=O)c2c(nc(NCCNC(=O)c3ccco3)n2Cc2ccccc2Cl)n(C)c1=O	424	7.1% (inactive)	1.7% (inactive)	98.3%	136%	-0.354 (inactive)	-2.6e-05 (inactive)	0.00598 (inactive)	-7.85% (inactive)	2.32% (inactive)	–
Cc1nc2sc(C(c3cccc(F)c3)N3CCOCC3)c(O)n2n1 (stereo not drawn)	244	-9% (inactive)	-29% (inactive)	112%	119%	-0.502 (inactive)	-9.8e-05 (inactive)	0.00576 (inactive)	-7.54% (inactive)	99.3% (active)	-18.1% (inactive)
CCN(CC)S(=O)(=O)c1ccc(NC2CCCc3ccccc32)nc1 (stereo not drawn)	451	7.1% (inactive)	15.4% (inactive)	103%	163%	-0.594 (inactive)	-3e-05 (inactive)	0.00558 (inactive)	11.9% (inactive)	17.1% (inactive)	–
COC(=O)CCn1nnc(-c2cccs2)n1	547	-6.8% (inactive)	7.6% (inactive)	110%	96%	-0.598 (inactive)	-5.1e-05 (inactive)	0.00439 (inactive)	-2.1% (inactive)	-22% (inactive)	-34.8% (inactive)
CN1CCC(NC(=O)c2cccs2)CC1	575	8.5% (inactive)	-27.2% (inactive)	88.6%	112%	-0.547 (inactive)	-5e-05 (inactive)	0.00687 (inactive)	8.43% (inactive)	33.8% (inactive)	-16.6% (inactive)
O=C(CCNS(=O)(=O)c1cccc2nsnc12)NCc1cccs1	623	-21% (inactive)	-17.4% (inactive)	101%	118%	-0.508 (inactive)	-0.000109 (inactive)	0.00523 (inactive)	17.1% (inactive)	19% (inactive)	-34.5% (inactive)
CCOC(=O)C1=C(CS(=O)(=O)c2ccc(F)c(C)c2)NC(=O)NC1c1ccc(O)c(O)c1 (stereo not drawn)	619	-0.8% (inactive)	8.1% (inactive)	112%	116%	-0.576 (inactive)	-2.4e-05 (inactive)	0.00703 (inactive)	-1.61% (inactive)	5.18% (inactive)	-35.7% (inactive)
CCc1ccc(N(CC(=O)NC2CCCC2)S(=O)(=O)c2c(C)noc2C)cc1	720	-0.8% (inactive)	-6% (inactive)	97.9%	102%	-0.569 (inactive)	-4.6e-05 (inactive)	0.00649 (inactive)	4.77% (inactive)	37.7% (inactive)	-48.7% (inactive)
CCC(C)Nc1nc2c(c(=O)n(C)c(=O)n2C)n1Cc1ccc(F)cc1 (stereo not drawn)	436	14.8% (inactive)	9.6% (inactive)	100%	106%	-0.617 (inactive)	-3.2e-05 (inactive)	0.00579 (inactive)	15.9% (inactive)	23.7% (inactive)	-18.5% (inactive)
O=C(CC(C(=O)N1CCc2ccccc21)n1ccnc1)NCc1cccnc1 (stereo not drawn)	655	-2.2% (inactive)	23.5% (inactive)	122%	119%	-0.446 (inactive)	9.2e-07 (inactive)	0.00564 (inactive)	10.8% (inactive)	20.7% (inactive)	-67% (inactive)
O=C(Nc1ccccc1)C1=C(O)CC(c2ccoc2)CC1=Nc1ccccc1 (stereo not drawn)	321	-2.1% (inactive)	7.8% (inactive)	94.4%	121%	-0.422 (inactive)	-5.7e-05 (inactive)	0.00565 (inactive)	4% (inactive)	16.9% (inactive)	-80.4% (inactive)
Cc1nn(C(=O)c2cc3sccc3[nH]2)c(C)c1C	574	-11.9% (inactive)	0.1% (inactive)	95.1%	104%	-0.416 (inactive)	-2.7e-05 (inactive)	0.00333 (inactive)	-8.25% (inactive)	-82.9% (inactive)	-65.4% (inactive)
CCOC(=O)c1cnn(-c2cc(C)c3cc(C)cc(C)c3n2)c1N	494	9% (inactive)	-9.8% (inactive)	110%	152%	-0.545 (inactive)	2e-05 (inactive)	0.00906 (inactive)	-17.1% (inactive)	-21.2% (inactive)	–
COc1cc(-c2noc(-c3ccccc3C(=O)NCc3ccco3)n2)cc(OC)c1OC	654	-5.4% (inactive)	-4% (inactive)	112%	156%	-0.59 (inactive)	-4.7e-05 (inactive)	0.00612 (inactive)	14.7% (inactive)	31.9% (inactive)	-111% (inactive)
Cc1ccc(C)c(S(=O)(=O)n2cnc3ccccc32)c1	262	-5.9% (inactive)	17.8% (inactive)	79.3%	108%	-0.463 (inactive)	2.3e-05 (inactive)	0.00359 (inactive)	14.5% (inactive)	27.4% (inactive)	-42.5% (inactive)
COc1ccc(C)cc1-n1nnnc1SCC(=O)Nc1cc(C)on1	452	2.5% (inactive)	-18% (inactive)	96.7%	150%	-0.6 (inactive)	-3.5e-05 (inactive)	0.00592 (inactive)	2.92% (inactive)	12.5% (inactive)	-330% (inactive)
COc1ccccc1NCN1C(=O)CCC1=O	710	5.4% (inactive)	-0.4% (inactive)	97.3%	104%	-0.551 (inactive)	-2.5e-05 (inactive)	0.00722 (inactive)	13.3% (inactive)	26.9% (inactive)	-32.2% (inactive)
O=P(O)(CN1CCCCCC1)CN1CCCCCC1	575	13.9% (inactive)	-5.3% (inactive)	107%	112%	-0.484 (inactive)	-5.2e-05 (inactive)	0.0053 (inactive)	-7.54% (inactive)	17.4% (inactive)	6% (inactive)
O=C(Nc1ccc2c(c1)OCCO2)C1CCCN(S(=O)(=O)c2cnc[nH]2)C1 (stereo not drawn)	628	4.1% (inactive)	-8% (inactive)	102%	114%	-0.563 (inactive)	-4.5e-07 (inactive)	0.00662 (inactive)	-16.1% (inactive)	-6.55% (inactive)	-29.5% (inactive)
Cn1c(=O)cc(OCCCC(=O)Nc2ccc3c(c2)OCCO3)c2ccccc21	361	-3.3% (inactive)	-4.7% (inactive)	101%	113%	-0.511 (inactive)	-1.4e-05 (inactive)	0.00629 (inactive)	-5.46% (inactive)	-1.3% (inactive)	-8.1% (inactive)
Cc1nc2ccccc2c2oc(C(=O)N3CCC(N4CCCCC4)CC3)cc12	591	-4.4% (inactive)	-14.4% (inactive)	100%	119%	-0.602 (inactive)	-3.1e-05 (inactive)	0.00619 (inactive)	-0.549% (inactive)	24% (inactive)	-12.1% (inactive)
O=C(CSc1nnc(-c2ccc(Br)o2)n1Cc1ccccc1)c1ccccc1F	336	-5.8% (inactive)	11.9% (inactive)	87.1%	96.4%	-0.391 (inactive)	-4.8e-05 (inactive)	0.00522 (inactive)	6.04% (inactive)	18.1% (inactive)	-35.1% (inactive)
COc1ccc(-c2nnc(SCC(=O)NC(=O)NCc3ccco3)o2)cc1	417	5.6% (inactive)	-7.4% (inactive)	102%	157%	-0.455 (inactive)	9.2e-05 (inactive)	0.00577 (inactive)	18.6% (inactive)	24.4% (inactive)	–
CN(C)C(=O)c1ccc(COc2ccccc2Br)o1	730	-11% (inactive)	27.2% (inactive)	71.4%	104%	-0.606 (inactive)	-2.2e-05 (inactive)	0.0062 (inactive)	-40.1% (inactive)	-62.5% (inactive)	-26.4% (inactive)
CCOC(=O)c1sc(NC(=O)c2noc3c2CCCC3)c(C(=O)OCC)c1C	688	-2.9% (inactive)	-14.8% (inactive)	120%	87.6%	-0.549 (inactive)	1e-05 (inactive)	0.0086 (inactive)	2.17% (inactive)	6.46% (inactive)	-47.9% (inactive)
CC(C)C(NC(=O)c1ccc(S(=O)(=O)N2CCOCC2)cc1)c1nc2ccccc2[nH]1 (stereo not drawn)	276	15.9% (inactive)	-10.8% (inactive)	114%	98.7%	-0.436 (inactive)	-9.2e-05 (inactive)	0.00591 (inactive)	13.3% (inactive)	26% (inactive)	8.4% (inactive)
Nc1nonc1N1CCCCC1	437	-8.1% (inactive)	-6.7% (inactive)	107%	104%	-0.474 (inactive)	-4.6e-05 (inactive)	0.00308 (inactive)	4.11% (inactive)	26.3% (inactive)	27.5% (inactive)

From PubChem BioAssay
